CYP2C9 activ: CYP2C9 (human) activation | AID 1024 | 96,000 tested, 1.4% active | recombinant CYP2C9, luciferin-H conversion, luminescence; active compounds read high; factor 1 = untreated enzyme, 0 = blocked | activation factor at 5 µM | P11712;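 active = activation factor of 2 or more for CYP2C9 at a 5 µM dose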
Target sequence (P11712 whole entry, looked up): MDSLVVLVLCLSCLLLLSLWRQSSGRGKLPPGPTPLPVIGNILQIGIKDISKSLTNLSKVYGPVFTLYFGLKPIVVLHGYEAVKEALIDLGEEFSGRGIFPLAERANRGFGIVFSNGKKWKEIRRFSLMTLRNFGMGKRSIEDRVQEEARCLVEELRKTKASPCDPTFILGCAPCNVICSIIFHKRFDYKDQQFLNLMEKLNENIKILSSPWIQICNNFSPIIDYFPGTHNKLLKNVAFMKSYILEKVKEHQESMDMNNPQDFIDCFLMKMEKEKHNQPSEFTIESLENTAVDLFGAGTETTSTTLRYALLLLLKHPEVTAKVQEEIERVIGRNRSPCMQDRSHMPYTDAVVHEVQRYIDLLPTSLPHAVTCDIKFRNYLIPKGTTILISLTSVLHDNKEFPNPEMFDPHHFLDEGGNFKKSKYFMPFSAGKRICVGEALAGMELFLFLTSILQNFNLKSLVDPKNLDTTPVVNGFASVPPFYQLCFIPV
Cav32 inh: blocks human Cav3.2 T-type calcium channel | 100,000 tested, 4% active | B-score at 10 µM | O95180 | AID 449739 | Cav3.2-expressing cells, Fluo-4 calcium fluorescence FDSS; active compounds read low;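 active = single-dose well whose peak fluorescence ratio is a statistical outlier from its plate by either plate-standardised score or position-corrected B-score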
CYP2C19 inhib: blocks human cytochrome P450 2C19. inhibition, % at 5 µM. P33261. CYP2C19 Supersomes, luciferin-H EGE luminescence, 30 min. 96,000 tested, 21% active;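 active = CYP2C19 inhibition above a set limit at 5 µM in the primary screen, cut at about 50% in these data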
Pyk2 oligo antag: antagonists of human Pyk2 oligomerization. Q14289. Q293 cells, Pyk2 FERM NanoBiT luminescence; active compounds read low. z-score (the deposit names both 25 µM and 10 µM). 99,000 tested, 0.83% active. AID 1347419;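 active = Z-score of -3 or lower, scaled per plate to the spread of control and sample wells; inactive = z-score above -3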;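 also: negative z-score means lost luminescence so less FERM oligomerization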
CYP2C19 activ: increases human CYP2C19 enzyme activity; 96,000 tested, under 10 active; AID 1025; recombinant CYP2C19, luciferin-H EGE luminescence; active compounds read high; 0 = fully inhibited enzyme, 1 = untreated enzyme; activation factor at 5 µM;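 active = activation factor of at least 2 at 5 µM in the primary screen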
CYP2C9 inh: blocks human cytochrome P450 2C9; P11712; CYP2C9 Supersomes, luciferin-H conversion, luminescence; inhibition, % at 5 µM; 96,000 tested, 20% active; AID 777;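 active = blocking of liver enzyme CYP2C9 beyond about 50% at 5 µM, limit read from the data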
Each line names hits and unclear results; the compound was inactive in the other large screens. Rows were chosen to be rich in hits. Some 27% of all compounds tested hit in one or more screens of this group.

CC(C)OCCCNC(=O)c1sc(=S)n(C)c1N	CYP2C19 inhib 57.1, CYP2C9 inh 67.4
c1ccc(CN2CCN(c3ncnc4nc[nH]c34)CC2)cc1	none (no result: Cav32 inh, Pyk2 oligo antag)
Cc1csc(NC(=O)CCc2nc3ccccc3s2)n1	CYP2C19 inhib 83.0
Cc1ccc(Nc2nc3nonc3[nH]c2=O)cc1C	CYP2C9 inh 58.3 (no result: Cav32 inh)
O=C(Nc1ccc(S(=O)(=O)N2CCCCCC2)cc1)c1ccc(Br)o1	Cav32 inh -3.15
O=C(CCC(=O)N(c1ccc(F)cc1)C(C(=O)NC1CCCC1)c1ccncc1)Nc1cccnc1 (stereo not drawn)	none (no result: CYP2C9 activ, CYP2C19 inhib, CYP2C19 activ, CYP2C9 inh)
Cn1c(Cn2c(=O)sc3ccccc32)nnc1SCc1ccccc1F	CYP2C19 inhib 52.3 (no result: Pyk2 oligo antag)
CCOC(=O)Cc1csc(NC(=O)COc2ccccc2)n1	CYP2C9 inh 55
COc1ccc(C2(CNC(=O)CCC(=O)O)CCCC2)cc1OC	none
CSc1nnc(NC(=O)c2cc3ccccc3oc2=O)s1	none (no result: Pyk2 oligo antag)
CCn1c(SCC(=O)Nc2ccccc2C(=O)OC)nnc1-c1ccc(N)cc1	CYP2C19 inhib 98.0
CCCC1=C(C(=O)OCC)C(c2ccncc2)n2ncnc2N1 (stereo not drawn)	CYP2C19 inhib 78, CYP2C9 inh 97
CN(C)CCCNC(=O)C1CCNCC1	none
COc1ccc(-c2c(C)n([O-])c3c([n+]2=O)CCC3)cc1OC	none
Cc1onc(-c2c(F)cccc2Cl)c1C(=O)Nc1ccc(S(=O)(=O)Nc2ncccn2)cc1	none
C=CCNCC#CCOc1ccc(OC)cc1	CYP2C19 inhib 76
Cc1[nH]n(-c2ccccc2)c(=O)c1/C=N/N1C(=O)c2ccc3c4c(ccc(c24)C1=O)CC3	none (no result: CYP2C9 activ, Cav32 inh, CYP2C19 inhib, CYP2C19 activ, CYP2C9 inh)
O=C(O/N=C/c1ccc2c(c1)OCO2)c1ccccc1Cl	none (no result: Pyk2 oligo antag)
COc1ccc(CNC(=O)C2COc3ccccc3O2)cc1 (stereo not drawn)	none (no result: CYP2C9 activ, CYP2C19 inhib, CYP2C19 activ, CYP2C9 inh)
COc1cc(NC(=O)Nc2cccc(C(C)=O)c2)cc(OC)c1OC	none
Cc1oc(C(=O)O)cc1COc1ccc2c3c(c(=O)oc2c1C)CCCC3	none (no result: Cav32 inh, Pyk2 oligo antag)
Cc1c(NC(=O)c2cc3nc(-c4ccc(Cl)cc4)cc(C(F)(F)F)n3n2)c(=O)n(-c2ccccc2)n1C	none (no result: CYP2C9 activ, CYP2C19 inhib, CYP2C19 activ, CYP2C9 inh)
COc1cccc(/C=C2/CN(C)CC3=C2OC(N)=C(C#N)C3c2cccc(OC)c2)c1 (stereo not drawn)	none (no result: CYP2C9 activ, CYP2C19 inhib, CYP2C19 activ, CYP2C9 inh)
COCCNc1cc(C)nc2c3c(C)cc(C)nc3nn12	none
COCCN(CCOC)Cc1c(C)[nH]c2c(C)c(C)ccc2c1=O	none
COc1ccccc1CNC(=O)C1COc2ccccc2O1 (stereo not drawn)	CYP2C19 inhib 98.7
O=C(O)CN(c1ccc2c(c1)OCCO2)S(=O)(=O)c1ccccc1	none
CC(Nc1ccccc1)c1cc(Cl)ccc1O (stereo not drawn)	Cav32 inh -7.11 (no result: CYP2C9 activ, CYP2C19 inhib, CYP2C19 activ, CYP2C9 inh)
CN(Cc1nc2ccccc2n1C)S(=O)(=O)c1ccc(F)cc1	CYP2C9 activ 2.7, CYP2C19 inhib 84
C=CCn1c(SCC(=O)NC)nc2sc3c(c2c1=O)CCC3	CYP2C9 inh 59 (no result: Cav32 inh)
Cc1ccsc1-c1nc(CSCC(=O)N2CCN(c3ccccc3)CC2)c(C)o1	CYP2C19 inhib 62.6 (no result: Cav32 inh, Pyk2 oligo antag)
CCC(C)(C)n1nnnc1C(c1ccncc1)N1CCN(c2cccc(OC)c2)CC1 (stereo not drawn)	CYP2C19 inhib 84, CYP2C9 inh 92 (no result: Cav32 inh)
O=C(CNC(=O)c1ccco1)NCC(=O)OCc1cccc(Cl)c1	none
COc1ccc(-n2c(SCC(=O)Nc3ccc4c(c3)OCO4)nc3ccccc3c2=O)cc1	CYP2C19 inhib 92, CYP2C9 inh 91
Cc1ccc(-n2c(SCc3cn4ccsc4n3)nc3ccccc3c2=O)cc1	none
N#C/C(C(=O)N1CCCC1)=C1/N=C(N)c2ccccc21	none (no result: CYP2C9 activ, Cav32 inh, CYP2C19 inhib, CYP2C19 activ, CYP2C9 inh)
O=C(NCC1CCCO1)c1ccc2c(c1)N(Cc1ccccc1)C(=O)CS2=O (stereo not drawn)	none (no result: Pyk2 oligo antag)
Cc1cc(Nc2ccc(F)cc2C)n2nc(C)nc2n1	none (no result: Pyk2 oligo antag)
CSc1ccc(S(=O)(=O)Nc2ccc(NC(C)=O)cc2)cc1	CYP2C19 inhib 99.9, CYP2C9 inh 94.5 (no result: Cav32 inh)
COc1cc(Cl)c(C)cc1NC(=O)CSc1ccc(C)cc1	none
COc1ccc(S(=O)(=O)Nc2cc(C)ccn2)cc1	none
O=C(O)CCCc1nc2ccccc2s1	CYP2C19 inhib 55.1
CS(=O)(=O)N(Cc1ccc(C(=O)NCc2ccco2)cc1)c1ccccc1	none
COc1ccc(-c2oc(NC(=O)CSc3nncn3C)c(C#N)c2-c2ccc(OC)cc2)cc1	Pyk2 oligo antag -3.8, CYP2C9 inh 58
CC1Oc2ccccc2N(CC(=O)c2cccc(Cl)c2)C1=O (stereo not drawn)	CYP2C19 inhib 97, CYP2C9 inh 93
CCn1c(COc2ccc(Cl)cc2)nnc1SCC(=O)Nc1ccc2c(c1)OCCO2	none
O=C(CSc1nc2ccccc2c(=O)n1Cc1ccco1)NCc1ccccc1	none (no result: CYP2C9 activ, CYP2C19 inhib, CYP2C19 activ, CYP2C9 inh)
Cc1ccc(S(=O)(=O)N(CC(O)CN2CCOCC2)c2cc(Cl)ccc2Cl)cc1 (stereo not drawn)	CYP2C19 inhib 53.8
Nc1cc(N2CCCCC2)c(Cl)cc1[N+](=O)[O-]	CYP2C19 inhib 80, CYP2C9 inh 53 (no result: Cav32 inh)
Cc1cc(NC(=O)c2cc(C3CC3)on2)no1	none (no result: CYP2C9 activ, CYP2C19 inhib, Pyk2 oligo antag, CYP2C19 activ, CYP2C9 inh)
N#Cc1cc2c(nc1SCC(=O)Nc1nccs1)CCCCC2	CYP2C9 inh 54.5
O=C(O)c1cnn2c1NC(c1cccs1)CC2C(F)(F)F (stereo not drawn)	none
CCCSc1nnc2nc3c(nn12)c1ccccc1n3C	none (no result: Cav32 inh, Pyk2 oligo antag)
Cc1cc(C)cc(-n2c(SCC(=O)NCc3ccco3)nc3ccccc3c2=O)c1	none
Cc1ccccc1N1C(=O)C2ON(c3ccccc3)C(c3cccnc3)C2C1=O (stereo not drawn)	CYP2C19 inhib 75.0, CYP2C9 inh 51.9 (no result: Cav32 inh)
CCN=C1Sc2nc3ccc(OCC)cc3cc2CN1CCOC	CYP2C19 inhib 91, CYP2C9 inh 96
CCCC(c1nnnn1C1CCCCC1)N1CCN(C2CCCC2)CC1 (stereo not drawn)	CYP2C19 inhib 71.5
COC(=O)c1cc2c(cc1Cl)SC(=NCCCN1CCOCC1)NS2(=O)=O	none
CCC(C)(C)c1nnc(NC(=O)c2ccc([N+](=O)[O-])cc2)s1	none
CC(C)(CN1CCCCC1)NS(=O)(=O)c1ccc(Cl)cc1	CYP2C19 inhib 54.6
O=C(Nc1ccc(Cl)cc1)[C@@H]1[C@@H]2C(=O)N(c3ccc(Cl)cc3Cl)C(=O)[C@@H]2[C@H]2C=CC=NN21	Cav32 inh -4.7 (no result: Pyk2 oligo antag)
CCC(=O)Nc1cccc(-c2nnc(SCC(=O)NCc3ccco3)n2C)c1	none (no result: Cav32 inh)
C=CCn1cnc2scc(-c3ccc(C)cc3)c2c1=O	CYP2C19 inhib 92, CYP2C9 inh 65
CCc1c(C)sc2nc(C(C)C)nc(SCC(=O)N3CCc4ccccc4C3)c12	CYP2C9 inh 96.6 (no result: Pyk2 oligo antag)
CCOc1ccc(NC(=O)c2ccccc2NC(=O)CN(C)CC(=O)Nc2ccc(C)cc2)cc1	CYP2C19 inhib 94, CYP2C9 inh 97
COCCN(C(=O)c1csnn1)C(C(=O)NC(C)(C)C)c1cccc(OC)c1 (stereo not drawn)	none
COC(=O)c1ccc(NC(=O)CSC2=Nc3ccccc3C3CC=NN23)cc1 (stereo not drawn)	CYP2C19 inhib 68, CYP2C9 inh 69
Cc1cc(OCCCCN2C(=O)NC(C)(C)C2=O)cc(C)c1Cl	CYP2C19 inhib 76
